The structures appear in SMILES notation. Inconclusive results are not listed. Active and inactive are the calls of the source. Unless noted, calls follow the shape of the dose curve; as a rule, active = well fitted curve in the direction sought with a large enough effect; inconclusive = small, poorly fitted or top-dose-only effect, or another doubt; inactive = no such curve, though single readings can be large; an effect the other way counts as inactive or inconclusive.

Consider three molecules from PubChem BioAssay (NCATS).

In assay [1] the target is Lysosomal acid glucosylceramidase (Homo sapiens) (UniProt P04062). The experiment in a line: Glucocerebrosidase-p2 (AID 348; in the data active = potency below about 10 µM; also: potency is read from the fitted curve at half-maximal effect). The note with it: purified GBA, blue fluorogenic substrate, 40 min. The method, boiled down: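 Compounds titrated from 0.6 nM upwards against 0.2 nM enzyme in pH 5.9 citric acid/KH2PO4, taurocholate, tween-20; blue fluorogenic substrate 80 uM, 40 min room temperature, stopped and read Ex 365/Em 440 for AC50.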
Lysosomal acid glucosylceramidase (Homo sapiens), sequence (P04062 whole entry, looked up): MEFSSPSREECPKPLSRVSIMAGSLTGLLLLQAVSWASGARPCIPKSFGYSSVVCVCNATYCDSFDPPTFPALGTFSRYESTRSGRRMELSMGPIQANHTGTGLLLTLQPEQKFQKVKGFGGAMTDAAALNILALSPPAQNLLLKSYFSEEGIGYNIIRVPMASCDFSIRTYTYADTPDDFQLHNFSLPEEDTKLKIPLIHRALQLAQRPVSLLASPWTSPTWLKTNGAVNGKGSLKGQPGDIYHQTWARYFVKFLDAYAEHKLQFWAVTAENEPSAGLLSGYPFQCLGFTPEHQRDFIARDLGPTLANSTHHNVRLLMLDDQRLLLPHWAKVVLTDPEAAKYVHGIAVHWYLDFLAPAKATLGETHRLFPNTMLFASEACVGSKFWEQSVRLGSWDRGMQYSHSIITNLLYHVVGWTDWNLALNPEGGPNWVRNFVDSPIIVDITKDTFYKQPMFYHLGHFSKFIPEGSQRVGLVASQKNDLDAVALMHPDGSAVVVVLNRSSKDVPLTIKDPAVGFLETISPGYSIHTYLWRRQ

Assay [2] is described as follows: AP1 Signaling Pathway (AID 357; active = well fitted curve in either direction with a large enough effect, not every such curve was filed as active;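 also: ME-180 reporter cells stimulated with EGF at its EC50 level; % is scaled to controls: 0 for no effect and ±100 for the full control effect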). The conditions noted are these: ME-180 AP-1-bla reporter, EGF-induced, beta-lactamase ratio, 5 h; at 7.69 µM (top of the series) unless noted. The method, boiled down:
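Beta-lactamase reporter under AP-1 response element, ME-180 background. Stimulus: EC50 EGF. Compound exposure 5 h, 37 °C. Detection: CCF4, 2.5 h RT, 460/530 nm. Values: AC50 from titration.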

Assay [3] deals with Cytochrome P450 1A2 (Homo sapiens) (UniProt P05177). Briefly: p450-cyp1a2 (AID 410; calls by dose curve; also: potency is read from the fitted curve at half-maximal effect). The note with it: recombinant CYP1A2, luciferin-ME demethylation, luminescence; series mostly up to 57 µM. An outline of the steps:
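Human CYP1A2 (20nM) demethylated Luciferin-ME at its Km (100uM) in 100mM KPO4. After 10 min compound preincubation, NADPH regeneration ran the reaction 60 min at room temperature. Luciferin was read by luminescence, normalized to 57 uM furafylline.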

Assay [4] can be described thus: NFAT Signaling Pathway (AID 444; active = well fitted curve in either direction with a large enough effect, not every such curve was filed as active;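 also: carbachol stimulus at about its EC50 of 1 µM final; % is scaled to controls: 0 for no effect and ±100 for the full control effect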). The conditions noted are these: Jurkat NFAT-bla M1, carbachol, beta-lactamase ratio, 5 h; at 7.69 µM (top of the series) unless noted. The method, boiled down: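 Jurkat cells carrying an NFAT-driven β-lactamase reporter and co-transfected muscarinic M1 receptor were treated with compound plus carbachol (1 uM final, an EC50 level) for 5 h at 37 °C. CCF4 loading followed for 1 h at RT; 460/530 nm ratio gave %activity.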

The nature of assay [5]: Stat Signaling Pathway (AID 446; active = well fitted curve in either direction with a large enough effect, not every such curve was filed as active;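 also: ME-180 cervical cancer cells given 40 pM IL-6 alongside compound; SIE-controlled beta-lactamase reporter measured as 460/530 nm FRET emission ratio; % is scaled to controls: 0 for no effect and ±100 for the full control effect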). The conditions noted are these: ME-180 (cervical carcinoma) SIE beta-lactamase reporter, IL-6 stimulated, 5 h; at 7.69 µM (top of the series) unless noted. The method, boiled down:
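ME-180 SIE-bla cells; overnight plating; cpd + IL-6 40 pM, 5 h, 37 C; LiveBLAzer 2.5 h RT; 460/530 nm emission ratio. Normalized to 300 pM IL-6 and 125 nM JAK inhibitor controls.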

The target in assay [6] is Glucocorticoid receptor (Homo sapiens) (UniProt P04150). Briefly: GR-GFP Redistribution (AID 450;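 active = compounds whose dose series gives a full or clear partial fitted curve of increased nuclear translocation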; also: potency is read from the fitted curve at half-maximal effect). The note with it: U2OS GR-GFP nuclear translocation, laser cytometry, 2 h.
Glucocorticoid receptor (Homo sapiens), sequence (P04150 whole entry, looked up, the tested form may be a part): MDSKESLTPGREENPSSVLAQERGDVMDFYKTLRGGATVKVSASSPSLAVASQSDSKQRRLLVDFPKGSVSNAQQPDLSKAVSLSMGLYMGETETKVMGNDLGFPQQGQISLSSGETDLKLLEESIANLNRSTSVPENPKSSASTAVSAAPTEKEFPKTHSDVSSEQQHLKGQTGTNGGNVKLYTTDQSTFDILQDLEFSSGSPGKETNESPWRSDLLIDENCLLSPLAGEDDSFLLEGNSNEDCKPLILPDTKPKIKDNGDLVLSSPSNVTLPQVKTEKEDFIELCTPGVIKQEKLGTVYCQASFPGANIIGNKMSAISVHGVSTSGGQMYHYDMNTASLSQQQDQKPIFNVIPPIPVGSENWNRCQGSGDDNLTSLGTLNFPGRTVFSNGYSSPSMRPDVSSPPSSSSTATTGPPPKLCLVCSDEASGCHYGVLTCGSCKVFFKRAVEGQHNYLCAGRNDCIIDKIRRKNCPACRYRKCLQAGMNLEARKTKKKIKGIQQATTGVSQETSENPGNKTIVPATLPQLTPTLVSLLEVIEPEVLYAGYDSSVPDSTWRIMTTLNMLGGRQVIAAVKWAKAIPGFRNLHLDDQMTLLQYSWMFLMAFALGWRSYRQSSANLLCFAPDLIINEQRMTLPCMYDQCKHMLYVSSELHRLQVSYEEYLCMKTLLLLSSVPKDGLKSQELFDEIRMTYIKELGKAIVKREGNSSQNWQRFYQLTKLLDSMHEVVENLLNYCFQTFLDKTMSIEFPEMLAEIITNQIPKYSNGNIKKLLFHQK
For assay [7] the target is unchanged. Briefly: GR-EFC Redistribution (AID 451; calls by dose curve; also: potency is read from the fitted curve at half-maximal effect). The conditions noted are these: CHO-K1 GR-EFC translocation, beta-gal luminescence, 2 h. An outline of the steps: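 CHO-K1 cells stably expressing nuclear-localized β-gal enzyme acceptor and GR fused C-terminally to the enzyme donor fragment; ligand-driven nuclear translocation restores β-gal by complementation. Compounds titrated up to 46 uM final, 2 h at 37 °C; luminescence read.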

The target in assay [8] is Mitogen-activated protein kinase 10 (Mus musculus) (UniProt Q61831). The experiment in a line: JNK3 AlphaScreen Assay (AID 530; active = well fitted curve in either direction with a large enough effect, not every such curve was filed as active;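 also: kinase came from lysate of stimulated human HepG2 cells; signal reports phosphorylation of biotinylated GST-cJun 1-79 at Ser73 with 10 µM ATP; % is scaled to controls: 0 for no effect and ±100 for the full control effect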). The note with it: JNK3 lysate, c-Jun phosphorylation; series mostly up to 57.1 µM. The method, boiled down:
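JNK3 came from HepG2 lysates pre-activated with IL-1beta and TNF-alpha and phosphorylated biotinylated GST-cJun (1-79) at 10 uM ATP, pH 7.6, room temperature. Compounds were titrated. AlphaScreen signal used anti-phospho-cJun (Ser73) antibody.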
(Alpha assays give light when donor and acceptor beads are brought close together.)

In assay [9] the target is 3',5'-cyclic-AMP phosphodiesterase 4B (Homo sapiens) (UniProt Q07343). The experiment in a line: qHTS Assay for Inhibitors of PDE-IV (AID 607; active = well fitted activation curve with a large enough effect in the main read-out, with a control signal flat, not every such curve was filed as active; also: % of control where 0% means no effect). The conditions noted are these: HEK293 ACTOne CNG channel cells, membrane potential fluorescence; series mostly up to 22.9 µM. The method, boiled down:
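ACTOne HEK293 cells carry a modified cAMP-gated CNG channel and express endogenous PDE4; plated 1000 cells/well, compounds up to 22.9 uM final. Membrane-potential dye fluorescence (ex 535/em 590) was read; parental cells received 10 uM forskolin + 100 uM RO 20-1724.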
A general note: Quantitative high-throughput screening tests each substance at several concentrations.

The target of assay [10] is Cytochrome P450 3A4 (Homo sapiens) (UniProt P08684). Briefly: qHTS Assay for Activators of Cytochrome P450 3A4 (AID 885). Also: nearly all actives have a fitted effect of over 65% in size. The note with it: recombinant CYP3A4, Luciferin-PPXE luminescence, 60 min; series mostly up to 57.1 µM. An outline of the steps:
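20nM CYP3A4 + 25uM Luciferin-PPXE (=KM), 200mM KPO4; cpd 10 min RT; NADPH regen, 60 min RT; stop w/ detection buffer, 20 min; luminescence. Normalized to 57 uM ketoconazole.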

The target of assay [11] is Cytochrome P450 2C19 (Homo sapiens) (UniProt P33261). The experiment in a line: qHTS Assay for Inhibitors and Substrates of Cytochrome P450 2C19 (AID 899). Also: potency is read from the fitted curve at half-maximal effect; nearly all actives have a fitted effect of over 60% in size. The conditions noted are these: recombinant CYP2C19, luciferin-H EGE luminescence; series mostly up to 57.1 µM. An outline of the steps:
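NADPH-dependent conversion of Luciferin-H EGE (10uM, at KM) by 5nM enzyme in 50mM KPO4, 60 min at 37C following 10 min compound preincubation. Stopped with luciferin detection buffer; luminescence read after 20 min.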

Assay [12] is described as follows: Confirmation and Secondary Assay for Modulators of Hemoglobin Beta Chain Splicing at IVS2 654 locus (AID 910).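 Also: per-well total GFP intensity by laser scanning cytometry after 2-day treatment; % of control where 0% means no effect.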 The conditions noted are these: HeLa EGFP-654 splicing reporter, GFP fluorescence, 48 h; series mostly up to 38.3 µM. An outline of the steps: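 HeLa cells stably carrying EGFP interrupted by mutant beta-globin IVS2-654 intron (CMV-driven) were treated with compound for 2 days at 37C; corrected splicing was scored as total peak GFP intensity per well (488 nm excitation, 500-520 nm emission).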

A short description of assay [13]: Confirmation and Secondary Assay for Modulators of Hemoglobin Beta Chain Splicing at IVS2 705 locus (AID 930).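 Also: HeLa cells stably expressing the EGFP-705 splicing reporter; % of control where 0% means no effect.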 The note with it: HeLa EGFP-705 splicing reporter, GFP fluorescence, 48 h; series mostly up to 38.3 µM. The method, boiled down: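 Restored EGFP fluorescence after 2-day compound exposure reports splicing correction in IVS2-705 EGFP reporter HeLa cells; positive control was 500 nM splice-blocking PNA oligo. Signal measured as well total peak GFP intensity (488 nm excitation).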

Assay [14] in a line: qHTS Assay for Lipid Storage Modulators (AID 1519; calls by dose curve). The conditions noted are these: Drosophila S3 cells, BODIPY lipid droplet/cell ratio, laser cytometry, cells loaded with oleic acid; for activity change, negative = inhibition: at 57.5 µM (top of the series). An outline of the steps:
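Cells seeded at 5,000 per well were treated with compounds over a concentration series and loaded with oleic acid (400 uM, as added). Lipid droplet fluorescence (488 nm excitation, 500-530 nm channel) was read by laser-scanning cytometry and normalized to 20 uM Triacsin C.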

A short description of assay [15]: Primary qHTS for small molecule stabilizers of the endoplasmic reticulum resident proteome: Secreted ER Calcium Modulated Protein (SERCaMP) assay (AID 1508630). Also: % is scaled to controls: 0 for no effect and ±100 for the full control effect. The note with it: SH-SY5Y GLuc-SERCaMP (Gaussia luciferase released on ER calcium loss) secretion, thapsigargin, luminescence; series mostly up to 38.4 µM. An outline of the steps: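 GLuc-SERCaMP-expressing SH-SY5Y cells, pretreated 16 h with compound, are challenged with thapsigargin to empty ER calcium stores; after 4 h, coelenterazine is added directly to the medium and luminescence is imaged.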

The target in assay [16] is Ubiquitin carboxyl-terminal hydrolase 1 (Homo sapiens) (UniProt O94782). Briefly: Inhibitors of USP1/UAF1: Pilot qHTS (AID 504865).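 Also: rhodamine fluorescence freed from ubiquitin-rhodamine substrate followed over time; top concentration of the series differs between compounds; % is scaled to controls: 0 for no effect and ±100 for the full control effect; nearly all actives have a fitted effect of over 35% in size.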 The conditions noted are these: purified USP1/UAF1, Ub-rhodamine cleavage fluorescence; series mostly up to 54.9 µM. An outline of the steps: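 Kinetic fluorescence assay: 1nM USP1/UAF1, 15 min compound preincubation, then 150nM Ub-Rho; 480/540 nm.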
Ubiquitin carboxyl-terminal hydrolase 1 (Homo sapiens), sequence (O94782 whole entry, looked up): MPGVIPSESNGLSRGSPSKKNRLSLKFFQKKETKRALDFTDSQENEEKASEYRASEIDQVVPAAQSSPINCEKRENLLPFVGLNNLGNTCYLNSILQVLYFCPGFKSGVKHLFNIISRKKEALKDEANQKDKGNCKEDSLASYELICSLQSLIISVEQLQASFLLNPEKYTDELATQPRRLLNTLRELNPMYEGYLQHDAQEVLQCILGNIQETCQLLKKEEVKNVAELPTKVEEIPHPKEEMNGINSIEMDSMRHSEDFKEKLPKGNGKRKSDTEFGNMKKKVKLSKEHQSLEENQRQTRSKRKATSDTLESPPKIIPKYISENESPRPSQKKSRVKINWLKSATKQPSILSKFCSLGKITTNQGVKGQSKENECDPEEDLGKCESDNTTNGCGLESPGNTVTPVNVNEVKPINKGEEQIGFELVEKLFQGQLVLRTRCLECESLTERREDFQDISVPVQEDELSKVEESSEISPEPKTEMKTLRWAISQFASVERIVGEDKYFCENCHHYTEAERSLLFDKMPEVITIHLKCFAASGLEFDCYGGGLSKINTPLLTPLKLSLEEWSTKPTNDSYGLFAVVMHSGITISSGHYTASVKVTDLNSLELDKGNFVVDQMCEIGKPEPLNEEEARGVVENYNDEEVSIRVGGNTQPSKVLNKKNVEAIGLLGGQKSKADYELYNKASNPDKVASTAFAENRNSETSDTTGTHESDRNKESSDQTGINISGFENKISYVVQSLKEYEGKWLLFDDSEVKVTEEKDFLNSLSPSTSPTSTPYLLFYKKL

The mark [17] stands for this setting: measured here: cell count channel max response.
The mark [18] stands for this setting: measured here: lipid channel max response.

Cytochrome P450 1A2 (Homo sapiens), sequence (P05177 whole entry, looked up): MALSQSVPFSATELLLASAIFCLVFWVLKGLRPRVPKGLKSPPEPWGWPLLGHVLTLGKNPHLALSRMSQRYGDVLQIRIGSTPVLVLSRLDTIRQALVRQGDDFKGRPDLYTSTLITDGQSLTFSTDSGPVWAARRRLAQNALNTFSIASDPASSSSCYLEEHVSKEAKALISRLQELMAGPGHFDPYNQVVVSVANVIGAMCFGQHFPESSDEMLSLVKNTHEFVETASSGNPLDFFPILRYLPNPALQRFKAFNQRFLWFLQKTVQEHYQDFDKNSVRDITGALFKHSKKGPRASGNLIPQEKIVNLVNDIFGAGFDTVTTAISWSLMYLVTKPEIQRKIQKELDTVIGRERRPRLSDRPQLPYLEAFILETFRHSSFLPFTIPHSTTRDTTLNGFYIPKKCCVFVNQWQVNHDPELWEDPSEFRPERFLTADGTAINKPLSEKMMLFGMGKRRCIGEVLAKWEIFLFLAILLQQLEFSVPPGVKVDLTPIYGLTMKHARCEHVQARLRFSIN
Cytochrome P450 3A4 (Homo sapiens), sequence (P08684 whole entry, looked up): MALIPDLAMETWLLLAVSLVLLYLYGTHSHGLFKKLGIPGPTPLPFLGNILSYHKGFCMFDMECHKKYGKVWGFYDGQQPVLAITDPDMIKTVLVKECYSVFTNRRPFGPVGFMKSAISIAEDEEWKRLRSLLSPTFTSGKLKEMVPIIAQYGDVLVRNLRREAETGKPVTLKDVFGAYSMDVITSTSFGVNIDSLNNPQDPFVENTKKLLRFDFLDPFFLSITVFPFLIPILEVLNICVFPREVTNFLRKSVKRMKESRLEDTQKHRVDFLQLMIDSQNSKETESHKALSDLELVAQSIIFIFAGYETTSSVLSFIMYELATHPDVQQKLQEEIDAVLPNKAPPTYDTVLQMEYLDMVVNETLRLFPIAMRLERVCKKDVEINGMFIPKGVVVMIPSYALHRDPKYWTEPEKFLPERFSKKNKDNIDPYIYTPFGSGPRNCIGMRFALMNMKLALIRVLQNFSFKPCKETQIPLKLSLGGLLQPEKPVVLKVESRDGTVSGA
3',5'-cyclic-AMP phosphodiesterase 4B (Homo sapiens), sequence (Q07343 whole entry, looked up): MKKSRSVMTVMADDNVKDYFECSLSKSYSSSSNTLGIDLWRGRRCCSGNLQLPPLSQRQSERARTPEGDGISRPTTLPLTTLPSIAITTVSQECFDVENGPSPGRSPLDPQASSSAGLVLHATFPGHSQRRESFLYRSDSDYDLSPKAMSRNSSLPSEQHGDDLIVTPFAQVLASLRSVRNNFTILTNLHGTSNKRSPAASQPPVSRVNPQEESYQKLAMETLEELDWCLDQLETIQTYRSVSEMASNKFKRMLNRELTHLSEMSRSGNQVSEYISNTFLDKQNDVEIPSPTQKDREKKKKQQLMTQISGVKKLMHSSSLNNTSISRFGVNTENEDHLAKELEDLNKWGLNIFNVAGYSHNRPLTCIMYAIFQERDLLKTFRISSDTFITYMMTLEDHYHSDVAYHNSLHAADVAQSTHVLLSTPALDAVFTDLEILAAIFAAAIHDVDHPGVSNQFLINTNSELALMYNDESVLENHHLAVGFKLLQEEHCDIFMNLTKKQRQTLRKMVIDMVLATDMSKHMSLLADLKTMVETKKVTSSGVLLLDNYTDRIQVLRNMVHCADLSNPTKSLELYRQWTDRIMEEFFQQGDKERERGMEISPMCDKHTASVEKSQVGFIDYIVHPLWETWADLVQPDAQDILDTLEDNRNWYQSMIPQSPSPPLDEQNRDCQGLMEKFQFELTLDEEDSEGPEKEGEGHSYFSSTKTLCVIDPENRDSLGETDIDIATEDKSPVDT
Cytochrome P450 2C19 (Homo sapiens), sequence (P33261 whole entry, looked up): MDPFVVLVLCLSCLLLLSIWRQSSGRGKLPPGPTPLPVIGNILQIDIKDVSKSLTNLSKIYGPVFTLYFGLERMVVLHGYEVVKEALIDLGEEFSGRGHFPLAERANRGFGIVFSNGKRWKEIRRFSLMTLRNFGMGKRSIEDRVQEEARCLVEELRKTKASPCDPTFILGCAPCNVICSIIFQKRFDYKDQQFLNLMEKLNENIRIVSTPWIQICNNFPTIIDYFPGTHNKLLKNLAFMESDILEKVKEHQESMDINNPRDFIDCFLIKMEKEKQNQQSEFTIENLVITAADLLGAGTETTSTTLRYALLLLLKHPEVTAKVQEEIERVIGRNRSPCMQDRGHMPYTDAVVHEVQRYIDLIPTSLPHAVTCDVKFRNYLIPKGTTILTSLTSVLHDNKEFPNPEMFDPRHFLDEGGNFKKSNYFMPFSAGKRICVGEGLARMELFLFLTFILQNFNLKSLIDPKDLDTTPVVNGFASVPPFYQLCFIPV

Consider `CC(=O)NCCNc1nc(-c2ccccc2Cl)nc2ccccc12`, for which the Potency in [1] is > 11.4 µM (inactive); in assay [3], 7.94 µM (active); in [6], > 46 µM (inactive); in assay [7], > 46 µM (inactive); in assay [11], 3.98 µM (active). For the same molecule, the activity change, negative = inhibition in [2] was 22.6% (inactive); in [4] it was -5.34% (inactive); in assay [14], 8.12% (inactive). Moreover, the activity, negative = inhibition in assay [5] was -10.3% (inactive). The outcome in [8], in assay [12] and in [13] was inactive. The Potency result in assay [9], in assay [10] and in assay [15] was “inactive” throughout. For the same molecule, the max response was found to be 11.5% in assay [14] (setting [17]) and 20.7% in [14] (setting [18]).
For `CN(C)Cc1ccccc1-c1nc(NCc2ccccc2)c2ccccc2n1`, the Potency in assay [1] is > 11.4 µM (inactive); in assay [3], 1.26 µM (active); in [6] it was > 46 µM (inactive); in assay [7], > 46 µM (inactive). Moreover, the activity change, negative = inhibition is 15.5% (inactive) in assay [2], -17.2% (inactive) in [4] and 5.53% (inactive) in [14]. Besides, in [5], the activity, negative = inhibition was 4.49% (inactive). Also, the molecule was classed as inactive in assay [8], in assay [12] and in assay [13]. In addition, the Potency result in [10], in [16] and in [15] was “inactive” in each case. Further, the max response in assay [14] (setting [17]) turned out to be 1.11%; in assay [14] (setting [18]), 6.16%.
`COc1ncc2ncc(=O)n(Cc3cccs3)c2n1`: the Potency was > 11.4 µM (inactive) in assay [1], 10 µM (active) in assay [3], > 9.22 µM (inactive) in assay [6] and > 46 µM (inactive) in assay [7]. The activity change, negative = inhibition is 1.19% (inactive) in [2], -2.85% (inactive) in [4] and 4.1% (inactive) in assay [14]. Further, the activity, negative = inhibition in assay [5] was -3.48% (inactive). The molecule was called inactive in assay [8]. Besides, the Potency result in assay [10] and in assay [15] was “inactive” in each case. Moreover, the max response in assay [14] (setting [17]) is 9.65%; in [14] (setting [18]), 19.6%.
